In PubChem BioAssay AID1159580 (chemical genetic matrix, 2015):
Out of some 5,500 compounds screened, about 2,000 (36%) were called active. About 18% were inconclusive and are not listed. No stated cut-off is given here; in the data, active means normalized growth mostly below about 0.91 (no sharp cut-off); inconclusive means no clear call, values can overlap the other calls; inactive means mostly above about 0.92. The list shows a part of the results.

Assay: chemical genetic growth profiling, strain panel (AID 1159580);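 further: tested at 20 µM; growth read once vehicle control cultures reached saturation at 30 °C; 1 = growth at the plate median or of vehicle wells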
Details: growth OD

Measured: normalized growth

CC(=O)Oc1ccc2c(c1)CCC1C2CC[C@@]2(C)C1CC[C@@H]2OC(C)=O (stereo not given in full)
active: S. cerevisiae deletion strains, locus YLR262C, strain YPT6 (second series), stronger effect = lower value 0.663
inactive: S. cerevisiae deletion strains, locus YJR075W, strain HOC1, stronger effect = lower value 0.957 | S. cerevisiae deletion strains, locus YKL009W, strain mrt4, stronger effect = lower value 0.956 | S. cerevisiae deletion strains, locus YKL068W, stronger effect = lower value 0.971 | S. cerevisiae deletion strains, locus YKL085W, strain MDH1 (second series), stronger effect = lower value 0.959 | S. cerevisiae deletion strains, locus YKL085W, strain MDH1, stronger effect = lower value 0.959 | S. cerevisiae deletion strains, locus YKL160W, strain elf1, stronger effect = lower value 1 | S. cerevisiae deletion strains, locus YKL190W, strain CNB1, stronger effect = lower value 0.961 | S. cerevisiae deletion strains, locus YKR001C, strain vps1, stronger effect = lower value 0.98 | S. cerevisiae deletion strains, locus YKR026C, strain gcn3, stronger effect = lower value 0.973 | S. cerevisiae deletion strains, locus YKR091W, strain srl3, stronger effect = lower value 0.99 | S. cerevisiae deletion strains, locus YLL001W, strain dnm1, stronger effect = lower value 0.96 | S. cerevisiae deletion strains, locus YLL026W, stronger effect = lower value 0.991 | S. cerevisiae deletion strains, locus YLL041C, strain sdh2, stronger effect = lower value 0.996 | S. cerevisiae deletion strains, locus YLR027C, strain aat2, stronger effect = lower value 0.997 | S. cerevisiae deletion strains, locus YLR039C, strain RIC1, stronger effect = lower value 0.838 | S. cerevisiae deletion strains, locus YLR058C, strain SHM2, stronger effect = lower value 0.968 | S. cerevisiae deletion strains, locus YLR102C, strain apc9, stronger effect = lower value 0.968 | S. cerevisiae deletion strains, locus YLR113W, strain HOG1, stronger effect = lower value 0.911 | S. cerevisiae deletion strains, locus YLR221C, strain rsa3, stronger effect = lower value 0.958 | S. cerevisiae deletion strains, locus YLR258W, strain gsy2, stronger effect = lower value 0.991 | S. cerevisiae deletion strains, locus YLR262C, strain YPT6, stronger effect = lower value 0.729 | S. cerevisiae deletion strains, locus YLR268W, strain sec22, stronger effect = lower value 0.986 | S. cerevisiae deletion strains, locus YLR320W, strain mms22, stronger effect = lower value 0.908 | S. cerevisiae deletion strains, locus YLR330W, strain CHS5, stronger effect = lower value 0.981 | S. cerevisiae deletion strains, locus YLR342W, strain FKS1 (second series), stronger effect = lower value 1.03 | S. cerevisiae deletion strains, locus YLR342W, strain FKS1, stronger effect = lower value 0.969 | S. cerevisiae deletion strains, locus YLR357W, strain rsc2, stronger effect = lower value 1 | S. cerevisiae deletion strains, locus YLR370C, strain arc18, stronger effect = lower value 0.977 | S. cerevisiae deletion strains, locus YLR371W, strain rom2, stronger effect = lower value 0.981 | S. cerevisiae deletion strains, locus YLR384C, strain iki3, stronger effect = lower value 0.985 | S. cerevisiae deletion strains, locus YLR418C, strain cdc73, stronger effect = lower value 0.963 | S. cerevisiae deletion strains, locus YML016C, strain PPZ1, stronger effect = lower value 0.974 | S. cerevisiae deletion strains, locus YML032C, strain rad52, stronger effect = lower value 0.974 | S. cerevisiae deletion strains, locus YML120C, strain ndi1, stronger effect = lower value 0.97 | S. cerevisiae deletion strains, locus YML124C, strain tub3, stronger effect = lower value 0.965 | S. cerevisiae deletion strains, locus YMR058W, strain fet3, stronger effect = lower value 1 | S. cerevisiae deletion strains, locus YMR078C, strain ctf18, stronger effect = lower value 0.964 | S. cerevisiae deletion strains, locus YMR125W, strain sto1, stronger effect = lower value 0.994 | S. cerevisiae deletion strains, locus YMR129W, stronger effect = lower value 0.989 | S. cerevisiae deletion strains, locus YMR205C, strain PFK2, stronger effect = lower value 0.947 | S. cerevisiae deletion strains, locus YMR223W, strain ubp8, stronger effect = lower value 0.984 | S. cerevisiae deletion strains, locus YMR231W, strain pep5, stronger effect = lower value 1.02 | S. cerevisiae deletion strains, locus YMR263W, strain SAP30, stronger effect = lower value 0.967 | S. cerevisiae deletion strains, locus YMR307W, strain GAS1, stronger effect = lower value 1.12 | S. cerevisiae deletion strains, locus YNL067W, strain RPL9B, stronger effect = lower value 0.957 | S. cerevisiae deletion strains, locus YNL071W, strain lat1, stronger effect = lower value 0.97 | S. cerevisiae deletion strains, locus YNL128W, strain TEP1, stronger effect = lower value 0.986 | S. cerevisiae deletion strains, locus YNL183C, strain NPR1, stronger effect = lower value 0.894 | S. cerevisiae deletion strains, locus YNL209W, strain ssb2, stronger effect = lower value 1.02 | S. cerevisiae deletion strains, locus YNL233W, strain BNI4, stronger effect = lower value 0.938 | S. cerevisiae deletion strains, locus YNL248C, strain rpa49, stronger effect = lower value 0.986 | S. cerevisiae deletion strains, locus YNL250W, strain rad50, stronger effect = lower value 0.972 | S. cerevisiae deletion strains, locus YNL271C, strain bni1, stronger effect = lower value 0.996 | S. cerevisiae deletion strains, locus YNL298W, strain CLA4, stronger effect = lower value 0.969 | S. cerevisiae deletion strains, locus YNL307C, strain MCK1, stronger effect = lower value 0.958 | S. cerevisiae deletion strains, locus YNL322C, strain KRE1 (second series), stronger effect = lower value 0.988 | S. cerevisiae deletion strains, locus YNR049C, strain mso1, stronger effect = lower value 0.99 | S. cerevisiae deletion strains, locus YNR052C, strain pop2, stronger effect = lower value 0.985 | S. cerevisiae deletion strains, locus YOL006C, strain TOP1, stronger effect = lower value 0.796 | S. cerevisiae deletion strains, locus YOL012C, strain htz1 1.06 | S. cerevisiae deletion strains, locus YOL147C, strain pex11, stronger effect = lower value 0.969 | S. cerevisiae deletion strains, locus YOR001W, strain rrp6, stronger effect = lower value 0.972 | S. cerevisiae deletion strains, locus YOR061W, strain CKA2, stronger effect = lower value 0.937 | S. cerevisiae deletion strains, locus YOR069W, strain VPS5, stronger effect = lower value 0.987 | S. cerevisiae deletion strains, locus YOR070C, strain gyp1, stronger effect = lower value 1.01 | S. cerevisiae deletion strains, locus YOR080W, strain dia2, stronger effect = lower value 1.02 | S. cerevisiae deletion strains, locus YOR083W, strain WHI5, stronger effect = lower value 0.936 | S. cerevisiae deletion strains, locus YOR106W, strain vam3, stronger effect = lower value 1.03 | S. cerevisiae deletion strains, locus YOR136W, strain idh2, stronger effect = lower value 0.982 | S. cerevisiae deletion strains, locus YOR144C, strain elg1, stronger effect = lower value 0.968 | S. cerevisiae deletion strains, locus YOR184W, strain ser1, stronger effect = lower value 0.906 | S. cerevisiae deletion strains, locus YOR231W, strain MKK1, stronger effect = lower value 0.923 | S. cerevisiae deletion strains, locus YOR265W, strain rbl2, stronger effect = lower value 0.992 | S. cerevisiae deletion strains, locus YOR270C, strain vph1, stronger effect = lower value 0.968 | S. cerevisiae deletion strains, locus YOR290C, strain snf2, stronger effect = lower value 0.968 | S. cerevisiae deletion strains, locus YOR316C, strain cot1, stronger effect = lower value 0.965 | S. cerevisiae deletion strains, locus YPL051W, strain arl3, stronger effect = lower value 1.01 | S. cerevisiae deletion strains, locus YPL055C, strain LGE1, stronger effect = lower value 0.838 | S. cerevisiae deletion strains, locus YPL078C, strain atp4, stronger effect = lower value 1.04 | S. cerevisiae deletion strains, locus YPL106C, strain sse1, stronger effect = lower value 1.03 | S. cerevisiae deletion strains, locus YPL240C, strain hsp82, stronger effect = lower value 1 | S. cerevisiae deletion strains, locus YPL241C, strain CIN2, stronger effect = lower value 0.972 | S. cerevisiae deletion strains, locus YPL256C, strain CLN2, stronger effect = lower value 0.924 | S. cerevisiae deletion strains, locus YPR119W, strain clb2, stronger effect = lower value 0.955 | S. cerevisiae deletion strains, locus YPR141C, strain kar3, stronger effect = lower value 0.97 | S. cerevisiae deletion strains, locus YPR163C, strain tif3, stronger effect = lower value 0.979 | S. cerevisiae deletion strains, locus YPR167C, strain met16, stronger effect = lower value 0.975 | S. cerevisiae deletion strains, strain wtn01, stronger effect = lower value 0.972 | S. cerevisiae strains, strain wild type, stronger effect = lower value 0.958
